Reference: PubChem BioAssay (NCATS)
Values joined by “and” are separate entries in the source; they are usually repeats but may differ in a detail not shown here. Equal values may be shown once. Results filed as inconclusive are left out. Active and inactive are the calls of the source. Unless noted, calls come from the whole dose curve; as a rule, active = well fitted curve in the direction sought with a large enough effect; inconclusive = small, poorly fitted or top-dose-only effect, or another doubt; inactive = no such curve, though single readings can be large; an effect the other way counts as inactive or inconclusive.

Tests used:
[1] = biological target: Calcium and integrin-binding protein 1 (Homo sapiens) (UniProt Q99828); experiment: Primary qHTS for Identification of Calcium Integrin Binding Protein 1 (CIB1) Competitor (AID 1508620); conditions: CIB1-GST / FITC-alphaIIb peptide fluorescence polarization; series mostly up to 114 µM;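 note: GST tagged CIB1 binding a fluorescein labelled alphaIIb integrin peptide tracer; top concentration of the series differs between compounds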
Method in brief: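 CIB1-GST (1 uM final) and compound incubated 15 min at room temperature before adding FITC-alphaIIb peptide tracer (100 nM final). Competition for binding read by fluorescence polarization (ex 480, em 540) after another 15 min at room temperature.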

[2] = biological target: Cytochrome P450 2D6 (Homo sapiens) (UniProt P10635); experiment: Cytochrome P450 family 2 subfamily D member 6 (CYP2D6) small molecule antagonists: luciferase biochemical (cell-free) qHTS assay (AID 1645840; active = well fitted curve in the direction sought with a large enough effect in the repeat runs; an effect the other way counts as inactive or inconclusive; note: nearly all actives have a fitted effect of over 55% in size; note: potency is the fitted concentration of half-maximal effect); conditions: P450-Glo CYP2D6 enzyme, luciferin luminescence, 1 h; series mostly up to 57.4 µM
Method in brief: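 P450-Glo CYP2D6 system: proluciferin substrate converted by enzyme to luciferin, read by luminescence proportional to activity. Enzyme-substrate mix with compound 10 min at room temperature, then NADPH regeneration 1 h before detection reagent.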

[3] = biological target: Cytochrome P450 2C9 (Homo sapiens) (UniProt P11712); experiment: Cytochrome P450 family 2 subfamily C member 9 (CYP2C9) small molecule antagonists: luciferase biochemical (cell-free) qHTS assay (AID 1645842; active = well fitted curve in the direction sought with a large enough effect in the repeat runs; an effect the other way counts as inactive or inconclusive; note: nearly all actives have a fitted effect of over 55% in size; note: potency is the fitted concentration of half-maximal effect); conditions: P450-Glo CYP2C9 enzyme assay, luciferin luminescence; series mostly up to 57.4 µM
Method in brief: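 P450-Glo CYP2C9 system: proluciferin substrate with enzyme in mix containing 0.4% BSA, 10 min at room temperature, then NADPH regeneration solution added and incubated 1 h at 37C. Detection reagent stopped reaction; luminescence read after 20 min as RLU.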

[4] = Primary qHTS for inhibitors of nuclear receptor binding SET domain protein 2 (NSD2) in an isogenic RCH-ACV NSD2 p.E1099K mutant (9B) (AID 1645876); conditions: RCH-ACV NSD2 E1099K (9B) viability, CellTiter-Glo, 72 h; series mostly up to 44.9 µM; note: nearly all actives have a fitted effect of over 70% in size; note: potency is the fitted concentration of half-maximal effect
[5] = Primary qHTS for inhibitors of nuclear receptor binding SET domain protein 2 (NSD2) in an RCH-ACV wild type WT cells (2C) (AID 1645877); conditions: RCH-ACV (leukaemia line) NSD2 WT (2C) viability, CellTiter-Glo, 72 h; series mostly up to 44.9 µM; note: nearly all actives have a fitted effect of over 70% in size; note: potency is the fitted concentration of half-maximal effect

Cytochrome P450 2D6 (Homo sapiens), sequence (P10635 whole entry, looked up): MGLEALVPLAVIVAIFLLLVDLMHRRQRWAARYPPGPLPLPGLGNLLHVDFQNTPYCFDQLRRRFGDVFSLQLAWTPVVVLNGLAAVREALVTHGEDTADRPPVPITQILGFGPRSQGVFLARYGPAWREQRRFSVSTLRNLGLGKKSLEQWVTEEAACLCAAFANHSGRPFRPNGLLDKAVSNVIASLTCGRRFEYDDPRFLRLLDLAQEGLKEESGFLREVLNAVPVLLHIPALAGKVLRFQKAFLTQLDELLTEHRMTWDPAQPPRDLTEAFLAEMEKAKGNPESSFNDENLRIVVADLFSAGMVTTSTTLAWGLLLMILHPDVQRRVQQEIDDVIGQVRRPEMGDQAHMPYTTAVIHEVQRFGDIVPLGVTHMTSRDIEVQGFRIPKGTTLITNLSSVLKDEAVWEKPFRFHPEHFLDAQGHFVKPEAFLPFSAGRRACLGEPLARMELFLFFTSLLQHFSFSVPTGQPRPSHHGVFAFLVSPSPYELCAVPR
Calcium and integrin-binding protein 1 (Homo sapiens), sequence (Q99828 whole entry, looked up): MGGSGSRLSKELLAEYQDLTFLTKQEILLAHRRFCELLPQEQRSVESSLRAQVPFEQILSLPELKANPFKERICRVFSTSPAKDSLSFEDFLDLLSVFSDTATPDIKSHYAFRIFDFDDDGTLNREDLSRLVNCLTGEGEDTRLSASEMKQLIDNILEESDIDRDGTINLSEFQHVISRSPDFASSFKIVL
Cytochrome P450 2C9 (Homo sapiens), sequence (P11712 whole entry, looked up): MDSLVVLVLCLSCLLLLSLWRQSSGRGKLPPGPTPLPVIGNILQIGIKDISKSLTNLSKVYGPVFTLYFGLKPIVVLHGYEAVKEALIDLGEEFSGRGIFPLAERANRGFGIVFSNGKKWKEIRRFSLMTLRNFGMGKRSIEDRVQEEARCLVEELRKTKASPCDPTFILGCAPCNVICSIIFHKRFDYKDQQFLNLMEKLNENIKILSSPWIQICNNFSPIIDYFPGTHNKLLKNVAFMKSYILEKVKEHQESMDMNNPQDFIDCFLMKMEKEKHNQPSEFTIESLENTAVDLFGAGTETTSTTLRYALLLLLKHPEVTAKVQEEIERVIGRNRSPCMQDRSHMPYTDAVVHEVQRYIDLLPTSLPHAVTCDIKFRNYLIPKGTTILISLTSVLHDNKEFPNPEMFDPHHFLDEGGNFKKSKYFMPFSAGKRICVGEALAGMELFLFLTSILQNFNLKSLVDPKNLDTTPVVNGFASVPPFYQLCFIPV

SMILES	Potency [1]	Potency [2]	Potency [3]	Potency [4]	Potency [5]
O=C(N[C@H](Cc1cscn1)C(=O)N[C@@H](CC1CCCCC1)[C@@H](O)[C@@H](O)C1CC1)c1nc2ccccc2[nH]1	inactive	19 µM (active)	1.34 µM (active)		
CC(C)(O)c1ccn2c(-c3ccc(F)c(-c4ccc(F)cc4C#N)c3)cnc2c1F	inactive	19 µM (active)	0.756 µM (active)		
Cc1c(Cl)cccc1S(=O)(=O)Nc1nc(NCCc2ccccc2)nc2c1CN(Cc1ccccc1)CC2	inactive	4.77 µM (active)	6.01 µM (active)		
COc1ccc([C@H](Cc2ccncc2)c2ccccc2)cc1OC1CCCC1	inactive	12 µM (active)	0.425 µM (active)		
O=C(Nc1cc(C(F)(F)F)ccc1N1CCCCC1)c1ccncc1	inactive	8.49 µM (active)	2.13 µM (active)		
CCOC(=O)C1=Cc2ccc(C(F)(F)C(F)(F)F)cc2N=C(N)C1	inactive	3.01 µM (active)	12 µM (active)		
COc1cc(CN(CCN)C(=O)c2cccs2)ccc1OCc1ccccc1	inactive	0.849 µM (active)	10.7 µM (active)	18.3 µM (active)	20.5 µM (active)
COC1CCN(c2cccc(-c3cc(NC(C)=O)nc(-n4nc(C)cc4C)n3)n2)CC1	inactive	6.01 µM (active)	10.7 µM (active)	20.5 µM (active)	16.3 µM (active)
O=C(NC1(c2ccccc2)CC1)c1c(CN2CCC(N3CCCCC3)CC2)c(-c2cccc(C(F)(F)F)c2)nc2cc(Br)ccc12	inactive	4.77 µM (active)	23.9 µM (active)	12.9 µM (active)	10.3 µM (active)
Cn1cc(-c2ccc(S(=O)(=O)n3ccc(/C=C/C(=O)Nc4ccccc4N)c3)cc2)cn1	inactive	2.68 µM (active)	0.849 µM (active)	649 nM (active) and 934 nM (active)	649 nM (active) and 833 nM (active)
COc1cc(NC(=O)c2cc(C3CC3)on2)c(OC)cc1Cl	inactive	2.39 µM (active)	10.7 µM (active)	inactive	inactive
C[C@@H](NC(=O)C(=O)c1c[nH]c2ccc([N+](=O)[O-])cc12)c1ccccc1	inactive	inactive	inactive	inactive	inactive
Cc1csc(N(C(=O)CSc2ccc(-c3ccccc3)nn2)C2CC2)n1	inactive	inactive	10.7 µM (active)	inactive	inactive
COc1ccc2c(NC(=O)Nc3cccc(C(F)(F)F)n3)ccnc2c1	inactive	inactive	3.01 µM (active)	4.09 µM (active)	3.25 µM (active)
Cc1ccc(S(=O)(=O)NCc2ccc(C(=O)NCCN(Cc3ccccc3)C(C)C)cc2)cc1	inactive	12 µM (active)	9.52 µM (active)	16.3 µM (active)	23 µM (active)
Cn1cc(-c2ccc(F)c(C(F)(F)F)c2)nc1C1CCN(c2ncnc3[nH]ncc23)CC1	inactive	inactive	inactive	inactive	inactive
CCOC(=O)C1(CCOc2ccccc2)CCN(Cc2ccc(O)c(Cl)c2)CC1	inactive	0.425 µM (active)	6.01 µM (active)	23 µM (active)	23 µM (active)
OC1(CN2CCC(COc3noc4cccc(O[C@@H]5CCOC5)c34)CC2)CCOCC1	inactive	6.74 µM (active)	9.52 µM (active)	inactive	inactive
CCCc1cc(C)[nH]c(=O)c1CNC(=O)c1cc(-c2ccnc(N3CCN(C)CC3)c2)cc2c1cnn2C(C)C	inactive	23.9 µM (active)	13.5 µM (active)	12.9 µM (active) and 16.6 µM (active)	9.16 µM (active) and 16.6 µM (active)
Cc1nc(C#Cc2ccnc(Cl)c2)c(C)n1-c1ccc(F)cc1	inactive	19 µM (active)	inactive	11.5 µM (active)	11.5 µM (active)
CCCCC1CCC(c2nc(-c3ccncc3)no2)CC1 (stereo not drawn)	inactive	0.536 µM (active)	5.35 µM (active)	inactive	inactive
COc1ccc(-c2cnc3c(-c4cccc5ncccc45)cnn3c2)cc1	inactive	inactive	12 µM (active)	inactive	inactive
Cn1ncnc1[C@@H]1c2n[nH]c(=O)c3cc(F)cc(c23)N[C@H]1c1ccc(F)cc1	inactive	inactive	inactive	20.5 µM (active)	9.16 µM (active)
COc1ccc(N2CCN(C(=O)c3cc4c(s3)-c3ccccc3S(=O)(=O)C4)CC2)cc1	inactive	inactive	10.7 µM (active)	inactive	inactive
NS(=O)(=O)Nc1ncnc(OCCOc2ncc(Br)cn2)c1-c1ccc(Br)cc1	inactive	inactive	4.77 µM (active)	16.3 µM (active)	11.5 µM (active)

SMILES	Potency [1]	Potency [2]	Potency [3]	Potency [4]	Potency [5]
COc1ccccc1OCCNCC(O)CCOc1cccc2[nH]c3ccccc3c12 (stereo not drawn)	inactive	0.301 µM (active)	0.301 µM (active)	18.3 µM (active)	14.5 µM (active)
O=C(CCl)Nc1cccc(NC2=NS(=O)(=O)c3ccccc32)c1	inactive	inactive	15.1 µM (active)	9.34 µM (active)	6.61 µM (active)
COc1cc2c(cc1-c1c(C)noc1C)ncc1[nH]c(=O)n(C(C)c3ccccn3)c12 (stereo not drawn)	inactive	inactive	5.35 µM (active)	0.325 µM (active)	0.325 µM (active)
Cn1ncc(Cl)c1-c1cc(C(=O)NC(CN)Cc2ccc(F)c(F)c2)oc1Cl (stereo not drawn)	inactive	12 µM (active) and 13.5 µM (active)	8.49 µM (active)	728 nM (active) and 833 nM (active)	817 nM (active) and 742 nM (active)
COc1ccc(Cl)c(Nc2ncnc3cc(OCC4CCN(C)CC4)c(OC)cc23)c1	inactive	inactive	inactive	13.2 µM (active)	13.2 µM (active)
CC(C)(C)c1ccc(-c2nc3c(N4CCN(Cc5ccc6nccnc6c5)CC4)cccc3[nH]2)cc1	inactive	inactive	2.13 µM (active)	9.16 µM (active)	11.5 µM (active)
Cc1cc(NC(=O)NCCN2CCC(O)(Cc3ccccc3)CC2)c2ccccc2n1	inactive	8.49 µM (active)	inactive	inactive	inactive
O=C(NCCCNc1nc(Nc2cccc(CN3CCOCC3)c2)ncc1C1CC1)C1CCC1	inactive	6.01 µM (active)	8.49 µM (active)	2.63 µM (active)	1.18 µM (active)
O=C(NCCN1CCN(c2cccc3c2OCCO3)CC1)c1ccc(F)cc1	inactive	12 µM (active)	19 µM (active)	inactive	inactive
COc1ccc(-c2ccc3c(N4CCOCC4C)nc(N4CCOCC4C)nc3n2)cc1CO (stereo not drawn)	inactive	inactive	4.77 µM (active)	0.0325 µM (active)	0.0515 µM (active)
O=C(Nc1ccc(-c2ccnc(Nc3ccc(N4CCOCC4)cc3)n2)cc1)C1CCCN1 (stereo not drawn)	inactive	inactive	2.13 µM (active)	4.61 µM (active)	4.11 µM (active)
Nc1nc2c(cnn2CCCc2ccc(O)cc2)c2nc(-c3ccco3)nn12	inactive	inactive	3.01 µM (active)	inactive	inactive
CC(C)n1nc(C#Cc2ccccc2)c2c(N)ncnc21	inactive	19 µM (active)	0.601 µM (active)	1.83 µM (active)	3.25 µM (active)
COc1c(C)cnc(Cn2cc(C#CCC(C)(C)O)c3c(Cl)nc(N)nc32)c1C	inactive	inactive	2.39 µM (active)	0.129 µM (active)	0.145 µM (active)
Cc1nc(C(=O)N2CCC[C@H]2Cc2nnc(-c3ccccc3)o2)c(-c2ccccc2F)s1	inactive	inactive	10.7 µM (active)	inactive	inactive
CCCCNc1ncc(C(=O)NCc2ccc(-n3ccnc3)cc2)c(NC2CCC(O)CC2)n1 (stereo not drawn)	inactive	0.674 µM (active)	0.849 µM (active)	5.78 µM (active)	4.59 µM (active)
Cc1ccc(C2(C(=O)N3CCC(n4nc(-c5ccccc5)oc4=O)CC3)CC2)cc1	inactive	13.5 µM (active)	0.756 µM (active)	inactive	inactive
O=C(c1ccccn1)N(Cc1cccs1)C1(C(=O)NC2CCCCC2)CCCCC1	inactive	inactive	9.52 µM (active)	inactive	inactive
Cc1cc(N2CCOCC2)ccc1Nc1nc(NC2CCCCC2)c2[nH]cnc2n1	inactive	inactive	13.5 µM (active)	1.29 µM (active)	8.33 µM (active)
O=C(NCCO)c1cccc(-c2cc(Nc3ccc(OC(F)(F)F)cc3)ncn2)c1	inactive	23.9 µM (active)	21.3 µM (active)	18.3 µM (active)	18.3 µM (active)
Oc1ccc(-c2cnc3ccc(NCc4ccco4)nn23)cc1	inactive	1.69 µM (active)	0.756 µM (active)	1.83 µM (active)	1.83 µM (active)
CCC(CC)C(c1ccc(Nc2nc3ccccc3s2)cc1)n1cncn1 (stereo not drawn)	inactive	2.39 µM (active)	0.952 µM (active)	18.6 µM (active)	18.6 µM (active)
FC(F)(F)c1ccccc1-c1cc(C(F)(F)F)c2nc(C3=NOC4(CCCCC4)C3)[nH]c2c1	inactive	inactive	inactive	18.3 µM (active)	14.5 µM (active)
O=C(Nc1nc2ccc([N+](=O)[O-])cc2s1)C1CCCCC1	inactive	1.9 µM (active)	19 µM (active)	20.5 µM (active)	12.9 µM (active)
O=C(NNc1nc2cc(F)ccc2n2cccc12)c1cnccn1	inactive	inactive	inactive	0.817 µM (active)	0.916 µM (active)
